Shown are actives, neighbours in structure and some others; about 8.8% of the full set was active somewhere.
IL-1B inflam inh = qHTS for Inhibitors of Inflammasome Signaling: IL-1-beta AlphaLISA Primary Screen; THP-1 LPS/ATP IL-1B secretion, AlphaLISA, 16 h; stronger effect = lower value; activity change, % at 57.5 µM; hit rate 4.7% among 360,000; in the data active = activity change below about -50%; inconclusive = mostly about -30% to -49%
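Secreted IL-1B measured by AlphaLISA bead assay after 16 h compound exposure of THP-1 cells; compounds (final up to 57.5 uM) added 1 h before LPS (250 ng/mL) and ATP (1.25 mM) stimulation; lower signal means less secretion.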
KB-3-1 cytotox = qHTS assay for MDR1-selective chemotherapeutics: Primary screen using the parental adenocarcinoma cell KB-3-1; Potency, µM (top dose mostly 46.1 µM), usual class: cytotoxic; KB-3-1 viability, CellTiter-Glo ATP luminescence, 72 h; hit rate 1.4% among 400,000; AID 1347075, 2019; also: potency is read from the fitted curve at half-maximal effect; nearly all actives have a fitted effect of over 60% in size
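Screening of KB-3-1 cells (DMEM, 10% FBS, phenol-red free) ran from lowest to highest compound concentration; after 72 h at 37 °C viability was read luminescently and curves fitted.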
KB-V1 cytotox = qHTS assay for MDR1-selective chemotherapeutics: Primary screen using the drug-selected MDR subline cells KB-V1 | KB-V1 MDR cells viability, CellTiter-Glo, 72 h | Potency, µM (highest dose often 46.1 µM), usual class: cytotoxic | hit rate 3.4% among 400,000; also: potency is read from the fitted curve at half-maximal effect; nearly all actives have a fitted effect of over 60% in size
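Luminescent ATP read-out (CellTiter-Glo, 10 min) measures survival of drug-selected KB-V1 MDR cells after 72 h, 37 degrees C compound exposure. Medium: phenol-red-free DMEM, 10% FBS. Values from fitted concentration-response curves.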
HT1080 IDH1KD tx = qHTS for induction of synthetic lethality in tumor cells producing 2HG: qHTS for the HT-1080-IDH1KD cell line | Potency, µM (series often up to 46.1 µM), inactives show at the highest dose activity, negative = toxicity, usual class: cytotoxic | HT-1080 IDH1 knockdown viability, ATP luminescence, 48 h | hit rate 2% among 360,000;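 also: potency is read from the fitted curve at half-maximal effect; 0% = DMSO wells and -100% = cell-free medium wells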
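After a 2 h attachment period, IDH1KD HT-1080 cells took pin-transferred compound for 48 h at 37 °C; ATP-based luminescence after 10 min room-temperature reagent incubation reported viability.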
HT1080-NT tox = qHTS for induction of synthetic lethality in tumor cells producing 2HG: qHTS for the HT-1080-NT fibrosarcoma cell line; HT-1080-NT fibrosarcoma viability, CellTiter-Glo ATP luminescence, 48 h; Potency, µM (doses to about 46.1 µM), inactives show top-dose activity, negative = less viability, usual class: cytotoxic; hit rate 1.6% among 360,000; AID 686970, 2013;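 also: NT is the 2HG producing partner of a matched IDH1 knockdown line; potency is read from the fitted curve at half-maximal effect; 0% = DMSO-treated cells and -100% = media-only wells without cells; nearly all actives have a fitted effect of over 55% in size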
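A 48-hour cytotoxicity screen used HT-1080-NT cells plated 2 hours before compound delivery. ATP-based CellTiter-Glo luminescence measured viability, normalized to DMSO and no-cell controls.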
* = called active by the depositor; i = inactive; ? = inconclusive; / = no result given. Unless noted, calls follow the shape of the dose curve; as a rule, active = well fitted curve in the direction sought with a large enough effect; inconclusive = small, poorly fitted or top-dose-only effect, or another doubt; inactive = no such curve, though single readings can be large; an effect the other way counts as inactive or inconclusive. Unless noted, % is scaled to controls: 0 for no effect and ±100 for the full control effect.

SMILES | IL-1B inflam inh | KB-3-1 cytotox | KB-V1 cytotox | HT1080 IDH1KD tx | HT1080-NT tox
CCOC(=O)[C@]12CCCC=C1N(Cc1cccc3ccccc13)C(=O)[C@H](CC(=O)N1CCCCC1)C2 | -23 | ? | 9.2µM* | -11% | -21%
Cc1ccc(NC(=O)CSc2nn(-c3ccc(Cl)cc3)c(=S)s2)cc1S(=O)(=O)N(C)C | 15 | ? | 21µM* | ? | -5%
O=[N+]([O-])c1ccc(COc2ccc(CN3CCOCC3)cc2)cc1 | -27 | i | i | 2% | 2%
C#CCOCCOCCOCCNc1nc(N2CCN(C(=O)CCCCCCCCCCNC(=O)Cn3cc(CCCCCN)nn3)CC2)nc(N2CCN(C(=O)CCCCCCCCCCNC(=O)[C@H](CO)n3cc(CCCCCN)nn3)CC2)n1 | -71* | i | ? | ? | -17%
O=C(OCc1cc(=O)n2nc(-c3cccs3)sc2n1)c1ccc(F)cc1 | / | i | i | / | /
Cc1cc(C)n2nc(C(=O)NNC(=O)c3ccccc3)nc2n1 | 4 | i | i | 15% | 12%
COc1cc(OC)c(NC(=O)CN2C(=O)CCn3nc(-c4cccn4C)cc32)cc1Cl | / | i | i | / | /
O=C(N/N=C/c1ccc([N+](=O)[O-])o1)c1cc(-c2ccncc2)nc2ccccc12 | -26 | ? | ? | ? | 4µM*
O=C(O)c1cc(-c2ccccc2)nn1CC1CC(c2cccc([N+](=O)[O-])c2)=NO1 (configuration not stated) | -8 | i | i | 6% | 13%
CCCCC(CC)CN=C(N)NC(N)=NCCCCCCN=C(N)NC(N)=NCC(CC)CCCC (configuration not stated) | -104* | ? | ? | 23µM* | 7.3µM*
COC(=O)c1ccc(NC(=O)CSc2nc(C)cc(C)c2C(=O)Nc2ccccc2)cc1 | / | i | i | / | /
Cc1cccc(Cc2c(C)nc3nc(SCC(=O)NC4CCCCC4)nn3c2C)c1 | / | i | i | / | /
CSc1nnc(-c2sccc2OCc2ccc(C)cc2)n1C | 9 | ? | 18µM* | ? | -2%
CCOC(=O)c1c(NC(=O)C2=C(C)NC(=S)NC2c2ccc(F)cc2)sc(C)c1C (configuration not stated) | -87* | i | ? | -21% | ?
CCN(CC)CCN(C(=O)CCS(=O)(=O)c1ccccc1)c1nc2cc(C)cc(C)c2s1 | -102* | i | i | ? | ?
COc1cc(OC)cc(C(=O)N/N=C(\C)CC(=O)Nc2ccccn2)c1 | 62 | i | i | 3.3µM* | 2.6µM*
Cc1ccc2nc(-c3ccc4c(c3)OCCO4)cn2c1 | 54 | 3.7µM* | ? | 2.3µM* | 3.7µM*
O=C(CSc1nnc(CNc2ccccc2)o1)N1CCCc2ccccc21 | 0 | i | 13µM* | 7% | -3%
CCn1c(NCc2ccccn2)nc2c1c(=O)n(C)c(=O)n2C | -3 | i | i | 8% | -6%
CC1CC(C)CN(CCCNC(=O)CN2C(=O)CSc3ccc(S(=O)(=O)N4CCCCC4)cc32)C1 (configuration not stated) | -60* | i | ? | 1% | -3%
C#CCOCCOCCOCCNc1nc(N2CCN(C(=O)CCCCCCCCCCNC(=O)[C@H]([C@@H](C)CC)n3cc(CCCCCN)nn3)CC2)nc(N2CCN(C(=O)CCCCCCCCCCNC(=O)[C@@H]([C@H](C)O)n3cc(C)nn3)CC2)n1 | -68* | ? | i | ? | ?
CC1CC(C)CN(C(=O)CN2C(=O)NC3(CCCCCC3)C2=O)C1 (configuration not stated) | 10 | i | i | 0% | 0%
COc1ccc(-c2csc(NC(=O)c3cccc(S(=O)(=O)N4CCN(C)CC4)c3)n2)cc1 | -11 | i | i | -26% | -9%
CC(C)CCNC(=O)N1CCN(S(=O)(=O)c2ccc3c(ccn3C)c2)CC1 | / | i | ? | / | /
C=CC[C@H](CC(=O)N(CCO)Cc1ccccc1)C(=O)N[C@H](COC(=O)[C@@H](CC=C)Cc1ccc(F)cc1)Cc1ccccc1 | -56* | ? | ? | ? | 16µM*
SMILES | IL-1B inflam inh | KB-3-1 cytotox | KB-V1 cytotox | HT1080 IDH1KD tx | HT1080-NT tox
C[C@H]1CN([C@@H](C)CO)C(=O)c2cc(Br)cnc2O[C@H]1CN(C)C(=O)C1CC1 | 20 | ? | i | 8% | 22%
CCC(CC)C(=O)Oc1c(Sc2ccccc2[N+](=O)[O-])c(C)nn1C(C)(C)C | -19 | i | 15µM* | -4% | -8%
Cc1nc([N+](=O)[O-])c(Br)n1CC(=O)c1ccc(Cl)cc1 | -116* | 18µM* | ? | 18µM* | ?
COc1ccc(-n2ncc3c(NC(C)(C)CO)ncnc32)cc1 | / | i | i | / | /
COc1cc(C(=O)COC(=O)c2cc([N+](=O)[O-])ccc2N2CCOCC2)ccc1OC(F)F | ? | 21µM* | ? | -12% | 0%
CC(=O)c1ccc(NC(=O)C2=CC(c3cccs3)=NS(=O)(=O)N2C)cc1 | -11 | i | i | -2% | 0%
CN1CCN(c2ccc(NC(=O)COc3ccccc3Cl)cc2)CC1 | ? | i | i | -3% | 2%
COc1cc2c(cc1OC)C(COc1ccccc1OC)N(C(=O)c1ccccc1OC)CC2 (configuration not stated) | / | i | i | / | /
COc1ccc(/C=C/C(=O)NCc2cnn(C)c2C)cc1COc1ccc(Br)cc1 | ? | i | 15µM* | ? | -22%
O=C(c1cc(COc2ccc(F)cc2F)on1)N1CC2C[C@@H]3CC1C[C@H](C2)C3 | -98* | i | i | -12% | -4%
O=C(CN1CCCN(Cc2ccccc2Cl)S1(=O)=O)Nc1ccc2c(c1)OCCO2 | / | i | i | / | /
CCC(C)C(=O)Nc1ccc(S(=O)(=O)N2CCCC2)cc1 (configuration not stated) | 14 | i | i | 2% | 1%
O=C(NCCCN1CCCC1)Nc1ccc(F)cc1 | -3 | i | i | 11% | 20%
Cc1ccc(S(=O)(=O)NN=CC2(c3ccccc3)CC2)cc1 | -16 | i | i | 4% | 12%
COc1ccc(NC(=O)/C(C#N)=C/c2c(C)nn(-c3ccc(F)cc3)c2Cl)cc1Cl | -55* | i | i | 1% | -1%
CCC(C)C(=O)Nc1nc(-c2ccc3c(c2)NC(=O)CO3)cs1 (configuration not stated) | -15 | i | i | -8% | -10%
Cc1ccc(-c2csc(NCCn3c(-c4ccncc4)nc4ccccc43)n2)cc1 | 6 | ? | 21µM* | -7% | -2%
O=C(Nc1nnc(C(F)(F)F)s1)c1ccc(Br)s1 | -55* | 4.6µM* | 2.9µM* | ? | ?
CCCCn1c(-c2csc3c2CCC(C)C3)n[nH]c1=S (configuration not stated) | -12 | 21µM* | 15µM* | ? | ?

High-throughput results: PubChem, National Center for Advancing Translational Sciences (NCATS)
